This is a sample that favours compounds with a hit; in the whole collection about 21% have one here.
Shiga toxin inh – blocks Shiga toxin action in Vero cells. Vero cells, Shiga toxin protein synthesis inhibition reporter. inhibition, % at 38.7 µM. actives 9.2% (n = 290,000); in the data active = inhibition mostly above about 28%, no sharp cut-off; inactive = mostly below about 43%; also: 0% is about no effect
Pf growth 96h – P. falciparum growth inhibition at 96 hour, primary screen for plastid delayed-death inhibitors; P. falciparum luciferase reporter growth, 96 h; Potency, µM (doses to about 28.7 µM), for the others: at the highest dose activity change, negative = inhibition, most hits filed as inhibitors; actives 6.9% (n = 320,000); also: potency is read from the fitted curve at half-maximal effect; % is scaled to controls: 0 for no effect and ±100 for the full control effect
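Compounds incubated with erythrocytes infected by luciferase-expressing P. falciparum (2% hematocrit, 0.05% parasitemia final) for 96 hours, 37 C in 5% CO2. Growth inhibition scored as decreased luciferase luminescence.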
HCV inh – HCV inhibition | Huh7.5.1 HCVcc-Cre infection, luciferase reporter, 44 h | actives 3.4% (n = 340,000) | Potency, µM (titrated, usually from 41.8 µM), without a hit: at the top dose activity change, negative = inhibition, most hits filed as inhibitors; also: potency is read from the fitted curve at half-maximal effect; % is scaled to controls: 0 for no effect and ±100 for the full control effect
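Cells seeded at 1,000/well and cultured 4 h, then compounds added followed by HCVcc-Cre virus (~0.5 moi). After 44 h further culture, luciferase substrate was added, plates held 15 min at room temperature, and luminescence read for 15 sec.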
CHX counter – affects cycloheximide protein synthesis inhibition readout, counter-screen. cell reporter, cycloheximide protein synthesis inhibition counterscreen. max response, %. actives 12% (n = 300,000); in the data active = max response mostly above about 13%, no sharp cut-off; inactive = mostly below about 14%; also: read at 38.3 µM for the half of the compounds with a filed dose; 0% is about no effect
AMA1-RON2 inh – disrupts binding of P. falciparum AMA1 to RON2; Potency, µM (doses to about 58.2 µM), for the others: at the top dose activity change, negative = inhibition, usual class: inhibitors; AID 720542; AlphaScreen AMA1-biotinylated RON2 peptide binding; actives 0.2% (n = 360,000);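 also: potency is read from the fitted curve at half-maximal effect; 0% = vehicle wells and -100% = peptide control; nearly all actives have a fitted effect of over 45% in size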
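AMA1 (3D7) with his tag at 25 nM final met compounds first, then biotinylated RON2 peptide at 25 nM; detection used donor plus acceptor beads, 10 µg/mL apiece, read by AlphaScreen after 30 min at room temperature.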
Pf growth 48h – P. falciparum growth inhibition at 48 hours (one generation); P. falciparum luciferase growth in erythrocytes, 48 h; Potency, µM (doses to about 28.7 µM), inactives show top-dose activity change, negative = inhibition, actives largely listed as inhibitors; actives 5.9% (n = 310,000); AID 504832; also: potency is read from the fitted curve at half-maximal effect; % is scaled to controls: 0 for no effect and ±100 for the full control effect
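Luciferase-expressing P. falciparum in infected erythrocytes (2% hematocrit, 0.1% parasitemia final) in RPMI 1640/0.5% Albumax were exposed to compound for 48 hours at 37 C, 5% CO2; growth read as luminescence.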
Starred values were filed as active, the others as inactive; ? = inconclusive; . = not tested or not shown; [ ] = dose if it differs, or a comment. Unless noted, calls follow the shape of the dose curve; as a rule, active = well fitted curve in the direction sought with a large enough effect; inconclusive = small, poorly fitted or top-dose-only effect, or another doubt; inactive = no such curve, though single readings can be large; an effect the other way counts as inactive or inconclusive.

SMILES	Shiga toxin inh	Pf growth 96h	HCV inh	CHX counter	AMA1-RON2 inh	Pf growth 48h
COc1ccc(Cc2noc(CN(C)CC3(N4CCOCC4)CCCCC3)n2)cc1OC	-12	?	?	-2	89%	-16%
c1ccc2sc(NC3=NCN(CCN4CCOCC4)CN3)nc2c1	13	23%	-12%	2	1%	17%
O=C(CSCC(=O)N1CCOCC1)Nc1nc(-c2ccccc2)cs1	84*	-17%	0%	35*	2%	-6%
CCSc1ccccc1C(=O)Nc1ccc([N+](=O)[O-])cc1OC	3	-2%	?	-2	6%	?
C[C@@H]1CN([C@H](C)CO)C(=O)CCCn2nncc2CO[C@H]1CN(C)Cc1ccccc1C(F)(F)F	.	.	.	.	4%	.
O=C(Nc1ccc(Cl)cc1)Nc1ccc(N2CCCC2)c(S(=O)(=O)Nc2ccccc2Cl)c1	2	?	5.6µM*	-1	-12%	?
COc1ccc(C(=O)Nc2ccnn2C2CCN(Cc3ccccn3)CC2)cc1	-5	53%	5%	-1	83%	28%
COc1ccc(NC(=O)CCCOc2ccc(C)cc2)cc1S(=O)(=O)N1CCCCC1	.	.	.	.	-9%	.
O=C(C[C@H]1C/C=C\CC[C@@H](Cc2ccc(F)cc2)C(=O)OCCNC1=O)NCCO	.	.	12%	.	15%	.
c1nc2nc(Nc3ccc(N4CCOCC4)cc3)nc(NC3CCCCC3)c2[nH]1	-24	.	.	-12	.	.
CC(C)(C)c1ccc(S(=O)(=O)CCc2ccccn2)cc1	54*	-48%	2%	27*	4%	.
O=C(Nc1csc([N+](=O)[O-])c1)Nc1ccccc1Cl	54*	?	-19%	36*	0%	?
Cc1ccc(S(=O)(=O)N(Cc2ccccc2)c2ccccc2C(=O)N2CCCCC2)cc1	-8	-16%	?	-4	-3%	?
COc1ccc(C(C)=O)cc1CSc1nnc(Nc2ccccc2)s1	-6	6.6µM*	?	-5	-5%	?
O=C(c1ccccc1Oc1ccc([N+](=O)[O-])cc1)N1CCOCC1	18	-22%	18%	-2	-5%	5%
Cc1cc(N2CCOCC2)nc2ccc(NC(=S)NCCC(C)C)cc12	17	0%	10µM*	12	11%	-100%
COc1ccccc1C(=O)NC(=S)N1CCc2ccccc21	7	-30%[5.75 µM]	?	3	49%	-10%
CC12CCC(C(=O)N(CCCCN3CCN(c4ccccn4)CC3)C1=O)C2(C)C (centres undefined)	.	9.3µM*	-4%	2	-1%	?
O=C(NCCc1ccc(F)cc1)c1ccc2c(=O)n3c(nc2c1)CCC3	.	73%	10%	.	0%	59%
COc1ccc(CNC(=O)CSCc2ccccc2Cl)cc1	66*	-9%	-1%	62*	-2%	26%
CC(/C=C/c1ccccc1)=N\NC(N)=S	52*	?	16µM*	27*	21%	10µM*
Cc1ccc(/C=N/NC(=O)c2nn(C)cc2Cl)cc1	47*	122%	13%	34*	10%	197%
CC(C)(C)NC(=O)[C@@H]1CC[C@@H]2[C@@H]3CC[C@@H]4NC(=O)C=C[C@@]4(C)[C@H]3CC[C@]21C	.	-19%[12.8 µM]	.	.	.	-17%[12.8 µM]
Cc1c(NC(=O)C(C)OC(=O)CCc2c[nH]c3ccccc23)c(=O)n(-c2ccccc2)n1C (centres undefined)	.	4%	5%	.	-18%	?
COc1ccc(C(=O)/C=C/c2cn(CC(O)CN3CCN(C)CC3)c3ccccc23)cc1OC (centres undefined)	-2	12µM*	-75%	-2	-21%	4.7µM*
SMILES	Shiga toxin inh	Pf growth 96h	HCV inh	CHX counter	AMA1-RON2 inh	Pf growth 48h
O=C(Cc1ccccc1)Nc1cc2c(cc1Cl)OCCCO2	75*	113%	-1%	59*	0%	67%
CCN(CC)Cc1c(NC(=O)c2ccccc2)sc(C)c1C	32	42%	-7%	8	6%	30%
O=C(CNc1ccccc1)N/N=C/c1ccc2c(c1)OCO2	29*	24%	4%	20*	62%	11%
COc1ccc(S(=O)(=O)N2CCCCCC2)cc1NC(=O)Cc1ccccc1	-6	-3%	1%	-1	-12%	?
CCNC(=S)N/N=C/c1cc(C)n(-c2ccc(Cl)cc2)c1C	66	?	-19%	21*	12%	16%
CCOc1ccc(Cc2n[nH]c(=S)n2Cc2ccccc2)cc1	-2	35%	12%	8	78%	-38%
CCS(=O)(=O)c1nc2ccccc2n1CC(=O)N1CCCCC1	-2	10µM*	1%	10	13%	-9%
CNC(C)C#Cc1ccc2c(=O)c3cc(C)c(C)cc3oc2c1 (centres undefined)	.	.	-10%[8.37 µM]	.	-1%	.
CC1([N+](=O)[O-])COC2(CCCCC2)OC1	.	.	8%	.	-22%	.
CC(C)C[C@H]1COc2cc(N3CC[C@H](O)C3)ccc2S(=O)(=O)N1	.	.	.	.	4%	.
O=C1NC(c2cc3ccccc3nc2Cl)Nc2ccccc21 (centres undefined)	-6	1.9µM*	10%	-5	-6%	2.9µM*
Oc1ccccc1C=NN=C1c2ccccc2-c2ccccc21	.	.	8.9µM*	.	-21%	.
CS(=O)CCC(NS(=O)(=O)c1ccccc1)C(=O)O (centres undefined)	-6	9.3µM*	-18%	-2	3%	?
c1cn2c(NC3CCCCC3)c(-c3ccc(SC4CCCCC4)cc3)nc2cn1	.	?	9%	.	6%	3.7µM*
O=C(O)c1ccccc1Nc1ccc(CCc2ccc(Cl)c(Cl)c2)cc1	27*	.	.	16*	.	.
COC(=O)C1CC1[C@H](NC(=O)c1cccnc1)c1ccccc1 (some centres undefined)	-5	.	.	1	.	.
O=c1cc(N/N=C/c2ccccc2)[nH]c(=O)[nH]1	.	.	14%	.	40%	.
CCC[C@H](CN[C@@H](CNC)[C@H](C)O)NCCc1ccc(OC)cc1	-9	?	-15%	-1	124%	-28%
COc1cc(-c2nnc(SCC(=O)/C(C#N)=C(\C)N)o2)cc(OC)c1OC	-13	9.3µM*	?	-1	-1%	?
COc1cc(OC)c2c(-c3ccccc3)cc(=O)oc2c1C(CCN1CCCC(C)C1)c1ccc2c(c1)OCO2 (centres undefined)	-5	?	-25%	-3	3%	12µM*
CN(C)C(=O)O/N=C(\N)COc1ccc(C(C)(C)C)cc1	31	12µM*	?	30*	11%	6.6µM*
CC[C@H](C)[C@H](NC(=O)[C@H](C)NC(=O)[C@H](Cc1cnc[nH]1)NC(=O)[C@@H]1CCCN1C(=O)CNC(=O)[C@H](CC(C)C)NC(=O)[C@H](CC(C)C)NC(=O)[C@H](Cc1ccc(O)cc1)NC(=O)CNC(=O)[C@H](C)NC(=O)[C@H](CO)NC(=O)[C@H](CC(N)=O)NC(=O)[C@H](CC(C)C)NC(=O)[C@@H](NC(=O)[C@H](Cc1c[nH]c2ccccc12)NC(=O)CN)[C@@H](C)O)C(=O)O	-7	.	.	-5	.	.

Source: PubChem (National Center for Advancing Translational Sciences (NCATS))
